According to PubChem BioAssay (NCATS):
Inconclusive results are not listed. The source made the active and inactive calls. Calls follow the shape of the dose curve; as a rule, active = well fitted inhibition curve with a large enough effect; inconclusive = small, poorly fitted or top-dose-only effect; inactive = flat fitted curve, though single readings scatter.

Assays:
Test in all cases: qHTS profiling for inhibitors of Plasmodium falciparum proliferation (AID 504749); also: nearly all actives have a fitted effect of over 60% in size
Conditions in all cases: P. falciparum in erythrocytes, SYBR Green DNA, 72 h; series mostly up to 28.7 µM
[1] = test system: CP262
How it was run: (§1)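 Readout was DNA-dye fluorescence from lysed cultures, ex 485/em 535 nm. Parasitized red cells had grown 72 h with compound; data scaled between 0.29 uM artemisinin and DMSO wells and corrected using vehicle-only plates.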

[2] = test system: CP265
How it was run: as §1

[3] = test system: CP266
How it was run: as §1

[4] = test system: CP268
How it was run: as §1

[5] = test system: CP269
How it was run: as §1

[6] = test system: CP286
How it was run: as §1

[7] = test system: CP291
How it was run: as §1

[8] = test system: CP297
How it was run: as §1

[9] = test system: CP305
How it was run: as §1

[10] = test system: CP315
How it was run: as §1

[11] = test system: CP325
How it was run: as §1

[12] = test system: CP335
How it was run: as §1

[13] = test system: DFO2036
How it was run: as §1

[14] = test system: DIV14
How it was run: as §1

[15] = test system: DIV17
How it was run: as §1

[16] = test system: DIV30
How it was run: as §1

[17] = test system: Dd2
How it was run: as §1

[18] = test system: ECU
How it was run: as §1

[19] = test system: FAB9
How it was run: as §1

[20] = test system: GB4
How it was run: as §1

[21] = test system: HB3
How it was run: as §1

[22] = test system: ICS
How it was run: as §1

[23] = test system: JCK
How it was run: as §1

[24] = test system: N140
How it was run: as §1

[25] = test system: P93_24
How it was run: as §1

[26] = test system: P94_40
How it was run: as §1

[27] = test system: PAD
How it was run: as §1

[28] = test system: PC15
How it was run: as §1

[29] = test system: PC26
How it was run: as §1

[30] = test system: PC49
How it was run: as §1

[31] = test system: SC27B
How it was run: as §1

[32] = test system: TAB109
How it was run: as §1

[33] = test system: TAB113
How it was run: as §1

[34] = test system: TAB165
How it was run: as §1

[35] = test system: W2
How it was run: as §1

Measured: Potency
Potency is read from the fitted curve at half-maximal effect.

CC[C@]1([C@H]2O[C@@H]([C@@H]3O[C@](O)(CO)[C@@H](C)C[C@H]3C)C[C@H]2C)CC[C@@H]([C@]2(C)CC[C@@]3(C[C@@H](O)[C@@H](C)[C@@H]([C@H](C)[C@H](OC)[C@H](C)C(=O)O)O3)O2)O1
active: [1] 0.0269 µM | [2] 0.0316 µM | [3] 0.0536 µM | [4] 0.0379 µM | [5] 0.0338 µM | [6] 0.0224 µM | [7] 0.019 µM | [8] 0.0338 µM | [9] 0.0338 µM | [10] 0.0338 µM | [11] 0.0301 µM | [12] 0.019 µM | [13] 0.0355 µM | [14] 0.0338 µM | [15] 0.0269 µM | [16] 0.0379 µM | [17] 0.0398 µM | [18] 0.0501 µM | [19] 0.0708 µM | [20] 0.0269 µM | [21] 0.0447 µM | [22] 0.02 µM | [23] 0.0708 µM | [24] 0.0398 µM | [25] 0.0447 µM | [26] 0.0251 µM | [27] 0.0631 µM | [28] 0.0562 µM | [29] 0.0239 µM | [30] 0.0708 µM | [31] 0.0501 µM | [32] 0.0316 µM | [33] 0.0501 µM | [34] 0.112 µM | [35] 0.019 µM
